From PubChem BioAssay
Where “and” joins values, the source holds several entries; their conditions need not be identical. Identical values can stand only once. Calls of active or inactive are those of the source.

How the values were obtained:
[1] = binders of probe aFSTL3 on microarray, primary screen, stem cell growth factor project, biochemical, small-molecule microarray, fluorescence 635/667 (AID 1064); settings: higher = more signal; small-molecule microarray, probe aFSTL3, fluorescence unless noted;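 note: measures binding of the biotinylated anti-FSTL3 antibody to printed compounds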
[2] = binders from COS7 lysate, DM2A8 probe, primary screen, torsin A project, cell lysate, small-molecule microarray, fluorescence 635/667 (AID 1065); settings: higher = more signal; small-molecule microarray, COS7 cell lysate, probe DM2A8, fluorescence, COS7 lysate expressing mutant human TOR1A unless noted
[3] = binders of probe aFGF2 on microarray, primary screen, stem cell growth factor project, biochemical, small-molecule microarray, fluorescence 635/667 (AID 1067); settings: higher = more signal; small-molecule microarray, probe aFGF2, fluorescence unless noted;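 note: measures binding of biotinylated aFGF2 protein to printed compounds on slides; z-score merges feature fluorescence and signal-to-noise across triplicate slides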
[4] = binders of probe aFGF10 on microarray, primary screen, stem cell growth factor project, biochemical, small-molecule microarray, fluorescence 635/667 (AID 1071); settings: higher = more signal; small-molecule microarray, probe aFGF10, fluorescence unless noted;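 note: score merges 667 nm spot intensity and signal to noise from triplicate slides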
[5] = target: Neurogenic locus notch homolog protein 2 (Homo sapiens) (UniProt Q04721); assay: Notch2 binders on small-molecule microarrays, primary screen, biochemical, small-molecule microarray, 635 nm fluorescence, stem cell growth factors (AID 1073); settings: Notch2 binding, higher = more signal
Neurogenic locus notch homolog protein 2 (Homo sapiens), sequence (Q04721 whole entry, looked up, canonical isoform): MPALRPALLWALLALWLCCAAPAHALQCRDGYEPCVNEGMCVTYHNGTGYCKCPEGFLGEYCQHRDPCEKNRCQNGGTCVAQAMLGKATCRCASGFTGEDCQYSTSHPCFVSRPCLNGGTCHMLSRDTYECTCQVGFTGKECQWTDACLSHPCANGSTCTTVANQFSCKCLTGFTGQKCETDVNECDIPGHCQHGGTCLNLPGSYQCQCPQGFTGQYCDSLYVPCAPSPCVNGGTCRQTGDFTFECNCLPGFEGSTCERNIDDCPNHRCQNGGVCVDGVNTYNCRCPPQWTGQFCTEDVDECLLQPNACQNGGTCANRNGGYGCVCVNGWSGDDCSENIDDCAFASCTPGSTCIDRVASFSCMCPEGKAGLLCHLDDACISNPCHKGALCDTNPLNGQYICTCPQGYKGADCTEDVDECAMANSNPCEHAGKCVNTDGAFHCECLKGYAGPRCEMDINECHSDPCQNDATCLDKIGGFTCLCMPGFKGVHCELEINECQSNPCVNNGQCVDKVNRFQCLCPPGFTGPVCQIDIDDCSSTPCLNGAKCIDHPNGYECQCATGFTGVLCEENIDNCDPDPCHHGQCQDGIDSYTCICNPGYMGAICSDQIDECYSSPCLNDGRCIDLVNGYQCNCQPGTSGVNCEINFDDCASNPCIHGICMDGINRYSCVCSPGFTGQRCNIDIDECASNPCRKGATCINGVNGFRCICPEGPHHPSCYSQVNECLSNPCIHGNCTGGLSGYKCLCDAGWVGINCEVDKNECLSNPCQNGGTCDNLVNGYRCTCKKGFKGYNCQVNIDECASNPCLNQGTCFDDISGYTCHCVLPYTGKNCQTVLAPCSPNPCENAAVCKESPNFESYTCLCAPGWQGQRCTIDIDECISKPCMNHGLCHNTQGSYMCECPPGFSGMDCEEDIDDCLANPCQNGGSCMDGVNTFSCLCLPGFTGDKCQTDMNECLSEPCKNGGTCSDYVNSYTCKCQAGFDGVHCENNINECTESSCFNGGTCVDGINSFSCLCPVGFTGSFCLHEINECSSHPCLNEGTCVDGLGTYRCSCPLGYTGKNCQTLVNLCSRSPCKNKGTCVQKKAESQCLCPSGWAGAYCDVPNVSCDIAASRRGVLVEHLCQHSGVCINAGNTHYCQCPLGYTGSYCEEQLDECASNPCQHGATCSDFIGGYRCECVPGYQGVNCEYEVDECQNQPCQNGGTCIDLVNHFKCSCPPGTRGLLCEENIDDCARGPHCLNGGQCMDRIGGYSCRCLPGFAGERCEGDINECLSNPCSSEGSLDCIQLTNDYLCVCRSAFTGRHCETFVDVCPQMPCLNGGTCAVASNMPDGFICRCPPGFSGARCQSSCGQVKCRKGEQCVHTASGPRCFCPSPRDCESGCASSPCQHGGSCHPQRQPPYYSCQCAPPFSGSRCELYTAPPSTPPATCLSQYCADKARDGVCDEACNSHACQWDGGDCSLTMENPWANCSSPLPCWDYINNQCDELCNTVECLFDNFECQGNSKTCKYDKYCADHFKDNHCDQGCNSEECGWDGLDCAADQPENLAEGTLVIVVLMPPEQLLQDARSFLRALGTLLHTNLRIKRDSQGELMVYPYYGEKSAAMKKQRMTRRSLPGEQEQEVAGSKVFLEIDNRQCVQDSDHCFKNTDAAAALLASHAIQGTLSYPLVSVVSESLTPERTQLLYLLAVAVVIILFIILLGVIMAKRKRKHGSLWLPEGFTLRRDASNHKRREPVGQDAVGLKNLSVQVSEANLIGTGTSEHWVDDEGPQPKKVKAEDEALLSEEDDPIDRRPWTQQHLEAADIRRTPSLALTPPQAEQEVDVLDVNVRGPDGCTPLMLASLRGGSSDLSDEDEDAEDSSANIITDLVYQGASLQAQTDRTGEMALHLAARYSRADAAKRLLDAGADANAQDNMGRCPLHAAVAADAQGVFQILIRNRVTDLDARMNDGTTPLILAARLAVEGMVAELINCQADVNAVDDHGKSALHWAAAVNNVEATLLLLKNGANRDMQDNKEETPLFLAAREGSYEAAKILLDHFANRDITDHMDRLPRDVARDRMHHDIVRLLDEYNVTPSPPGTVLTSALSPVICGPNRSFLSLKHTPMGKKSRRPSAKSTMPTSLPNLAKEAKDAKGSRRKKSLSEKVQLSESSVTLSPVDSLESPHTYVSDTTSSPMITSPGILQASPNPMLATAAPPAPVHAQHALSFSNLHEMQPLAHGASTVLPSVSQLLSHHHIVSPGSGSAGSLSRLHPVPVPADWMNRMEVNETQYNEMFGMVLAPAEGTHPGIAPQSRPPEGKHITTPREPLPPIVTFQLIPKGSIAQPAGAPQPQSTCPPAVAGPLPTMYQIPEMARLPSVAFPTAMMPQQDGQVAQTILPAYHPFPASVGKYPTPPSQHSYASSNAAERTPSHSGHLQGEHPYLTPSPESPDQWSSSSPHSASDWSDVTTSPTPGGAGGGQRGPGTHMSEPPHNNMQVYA

[6] = target: Pro-neuregulin-1, membrane-bound isoform (Homo sapiens) (UniProt Q02297); assay: NRG1 binders on small-molecule microarrays, primary screen, psychiatric disease protein project, biochemical, small-molecule microarray, fluorescence 635/667 (AID 1075); settings: NRG1 binding, 635 nm fluorescence, higher = more signal;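 note: score combines 667 nm spot fluorescence with signal to noise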
Pro-neuregulin-1, membrane-bound isoform (Homo sapiens), sequence (Q02297 whole entry, looked up, the tested form may be a part, canonical isoform): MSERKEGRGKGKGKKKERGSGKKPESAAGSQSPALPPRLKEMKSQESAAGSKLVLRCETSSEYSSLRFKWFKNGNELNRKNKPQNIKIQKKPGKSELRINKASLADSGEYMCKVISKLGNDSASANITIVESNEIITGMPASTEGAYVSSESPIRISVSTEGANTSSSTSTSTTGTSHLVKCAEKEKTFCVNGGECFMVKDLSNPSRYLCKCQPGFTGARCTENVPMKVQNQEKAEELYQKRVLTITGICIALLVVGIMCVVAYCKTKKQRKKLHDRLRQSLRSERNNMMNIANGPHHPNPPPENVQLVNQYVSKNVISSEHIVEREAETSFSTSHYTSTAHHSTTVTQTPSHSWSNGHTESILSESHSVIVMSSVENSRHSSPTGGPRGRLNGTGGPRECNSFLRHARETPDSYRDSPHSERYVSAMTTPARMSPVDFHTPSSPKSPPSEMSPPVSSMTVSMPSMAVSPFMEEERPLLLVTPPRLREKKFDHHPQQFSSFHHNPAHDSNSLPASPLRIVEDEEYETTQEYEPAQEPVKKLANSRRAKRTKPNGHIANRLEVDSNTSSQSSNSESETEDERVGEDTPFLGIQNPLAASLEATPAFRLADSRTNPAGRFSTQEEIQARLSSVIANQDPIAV

[7] = system: Neuregulin-1 EGF-like domain; assay: binders of neuregulin-1 EGF-like domain, primary screen, biochemical, small-molecule microarray, 635 nm fluorescence (AID 1081); settings: small-molecule microarray binding, higher = more signal;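 note: binding of the protein to compounds printed on small-molecule microarray slides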
[8] = FRG1 promoter luciferase signal modulators, primary screen, FRG1 inhibition for FSHD, cell-based, C2C12 myotubes, firefly/Renilla luciferase, luminescence (AID 1084); settings: higher = more signal, called active from +8 up or from −8 down unless noted
[9] = binders of probe aFST on microarray, primary screen, stem cell growth factor project, biochemical, small-molecule microarray, fluorescence 635/667 (AID 1086); settings: higher = more signal;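 note: score merges 667 nm fluorescence with signal-to-noise of each printed compound spot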
[10] = binders of probe aHhip on microarray, primary screen, stem cell growth factor project, biochemical, small-molecule microarray, fluorescence 635/667 (AID 1087); settings: higher = more signal;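 note: score merges spot fluorescence at 667nm with spot signal to noise ratio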

SMILES: OCc1ccc(C2=CC(c3cccs3)N(Cc3cccc(OC(F)(F)F)c3)CC2)cc1 (stereo not given)
- composite z-score [1]: -0.0593
- composite z-score [2]: 0.466
- composite z-score [3]: -0.0996
- composite z-score [4]: -0.242
- composite z-score [5]: -0.515
- composite z-score [6]: 0.764
- composite z-score [7]: 0.536
- z-score [8]: -0.39 (inactive)
- composite z-score [9]: -0.0002
- composite z-score [10]: 0.0908

SMILES: C[C@@H]1Cc2c(cnc3c2CN(C)CC3)CO1
- composite z-score [1]: -0.0578
- composite z-score [2]: 0.442
- composite z-score [3]: -0.105
- composite z-score [4]: 0.0502
- composite z-score [5]: -0.163
- composite z-score [6]: -0.93
- composite z-score [7]: -0.206
- z-score [8]: -0.989 (inactive)
- composite z-score [9]: 0.0686
- composite z-score [10]: 0.312

SMILES: CN1CCc2nc(CO)c(CO)cc2C1
- composite z-score [1]: -0.304
- composite z-score [2]: 0.267
- composite z-score [3]: -0.0982
- composite z-score [4]: 0.401
- composite z-score [5]: 0.528
- composite z-score [6]: 0.0016
- composite z-score [7]: 0.611
- z-score [8]: 0.294 (inactive)
- composite z-score [9]: 0.242
- composite z-score [10]: 0.0881

SMILES: CN1CCC(c2ccc(CO)cc2)=CC1c1cccs1 (stereo not given)
- composite z-score [1]: -0.182
- composite z-score [2]: -0.191
- composite z-score [3]: -0.128
- composite z-score [4]: -0.53
- composite z-score [5]: -0.131
- composite z-score [6]: 0.0188
- composite z-score [7]: 1.04
- z-score [8]: 1.68 (inactive)
- composite z-score [9]: 0.13
- composite z-score [10]: -0.134

SMILES: COC(=O)[C@H]1[C@@H](O)[C@@]2(O)c3c(OC)cc(OC)cc3O[C@@]2(c2ccc(OC)cc2)[C@@H]1c1ccccc1
- composite z-score [1]: -0.327
- composite z-score [2]: 0.287
- composite z-score [3]: -0.0894
- composite z-score [4]: 0.52
- composite z-score [5]: 0.514
- composite z-score [6]: 0.167
- composite z-score [7]: 0.357
- z-score [8]: 0.128 (inactive)
- composite z-score [9]: 0.0836
- composite z-score [10]: -0.152

SMILES: CN1CCC(c2ccc(CO)cc2)=CC1C1CC1 (stereo not given)
- composite z-score [1]: -0.394
- composite z-score [2]: -0.0038
- composite z-score [3]: -0.158
- composite z-score [4]: -0.301
- composite z-score [5]: -0.616
- composite z-score [6]: -0.292
- composite z-score [7]: 0.839
- z-score [8]: 0.666 (inactive)
- composite z-score [9]: -0.337
- composite z-score [10]: -0.164

SMILES: CCOC(=O)[C@H]1CC=C2C(=O)Oc3ccc(Br)cc3[C@@H]21
- composite z-score [1]: 0.165
- composite z-score [2]: 0.384
- composite z-score [3]: -0.161
- composite z-score [4]: -0.332
- composite z-score [5]: -0.664
- composite z-score [6]: 0.994
- composite z-score [7]: 0.727
- z-score [8]: -0.818 (inactive)
- composite z-score [9]: -0.598
- composite z-score [10]: -0.134

SMILES: CCc1cc2c(nc1CC)CCN(CCC(C)=NOC)C2
- composite z-score [1]: 0.515
- composite z-score [2]: 0.974
- composite z-score [3]: -0.0097
- composite z-score [4]: 0.324
- composite z-score [5]: 0.608
- composite z-score [6]: 0.0159
- composite z-score [7]: 0.763
- z-score [8]: 2.07 (inactive)
- composite z-score [9]: 0.497
- composite z-score [10]: 0.113

SMILES: C=C(CC1(C(C)NP(=O)(c2ccccc2)c2ccccc2)CC1)c1ccccc1 (stereo not given)
- composite z-score [1]: 0.21
- composite z-score [2]: -0.954
- composite z-score [3]: 0.208
- composite z-score [4]: 0.851
- composite z-score [5]: 1.01
- composite z-score [6]: 1.16
- composite z-score [7]: 0.714
- z-score [8]: -3.03 (inactive)
- composite z-score [9]: 0.881
- composite z-score [10]: 0.113

SMILES: OCc1ccc(C2=CC(C3CC3)N(Cc3sc4ccccc4c3Cl)CC2)cc1 (stereo not given)
- composite z-score [1]: 0.0908
- composite z-score [2]: 1.02
- composite z-score [3]: -0.107
- composite z-score [4]: 0.261
- composite z-score [5]: 0.166
- composite z-score [6]: 0.503
- composite z-score [7]: 1.14
- z-score [8]: -1.71 (inactive)
- composite z-score [9]: 0.19
- composite z-score [10]: -0.0296

SMILES: C=C(CC1(CNP(=O)(c2ccccc2)c2ccccc2)CC1)c1ccccc1
- composite z-score [1]: 0.019
- composite z-score [2]: -0.115
- composite z-score [3]: 0.179
- composite z-score [4]: 0.33
- composite z-score [5]: 0.777
- composite z-score [6]: 1.69
- composite z-score [7]: 0.525
- z-score [8]: -3.35 (inactive)
- composite z-score [9]: 0.622
- composite z-score [10]: -0.0618

SMILES: C[C@@H]1OC=C2[C@@H](O)[C@H]3O[C@H]3C(=O)[C@]23[C@H]1[C@H]1C2=C([C@@H](O)[C@H]4O[C@H]4C2=O)[C@@H]3O[C@@H]1C
- composite z-score [1]: -0.532
- composite z-score [2]: 0.0437
- composite z-score [3]: -0.169
- composite z-score [4]: -0.0391
- composite z-score [5]: 0.121
- composite z-score [6]: -0.854
- composite z-score [7]: -0.372
- z-score [8]: -0.165 (inactive)
- composite z-score [9]: -0.192
- composite z-score [10]: 0.0274

SMILES: COC(=O)[C@@]1(Cc2ccc(F)cc2)[C@H]2c3cc(C(=O)N(C)C)[nH]c3C[C@H]2CN1C(=O)c1ccccc1
- composite z-score [1]: 0.0665 [setting not given]
- composite z-score [2]: -0.441 [setting not given]
- composite z-score [3]: -0.162 [setting not given]
- composite z-score [4]: 0.203 [setting not given]
- composite z-score [5]: 1.35
- composite z-score [6]: 0.986
- composite z-score [7]: 1.06
- z-score [8]: 0.832 [setting not given] (inactive)
- composite z-score [9]: 0.656
- composite z-score [10]: -0.236

SMILES: O=P(c1ccccc1)(c1ccccc1)N1CC2(CC2)CC(O)(c2ccccc2)C1 (stereo not given)
- composite z-score [1]: 0.234
- composite z-score [2]: -0.86
- composite z-score [3]: 0.0316
- composite z-score [4]: 0.862
- composite z-score [5]: 1.65
- composite z-score [6]: 0.963
- composite z-score [7]: 1.33
- z-score [8]: -2.28 (inactive)
- composite z-score [9]: 0.553
- composite z-score [10]: 0.21

SMILES: CC1N(P(=O)(c2ccccc2)c2ccccc2)CC(O)(c2ccccc2)CC12CC2 (stereo not given)
- composite z-score [1]: 0.401 and 0.0381
- composite z-score [2]: -1.21 and -0.157
- composite z-score [3]: 0.0161 and 0.221
- composite z-score [4]: 0.309 and 0.352
- composite z-score [5]: 0.621 and 1.54
- composite z-score [6]: 2 and 1.82
- composite z-score [7]: 1.41 and 0.526
- z-score [8]: 2.45 (inactive) and -0.78 (inactive)
- composite z-score [9]: -0.0551 and 1.02
- composite z-score [10]: 0.238 and 0.535

SMILES: COC(=O)NCC=Cc1nc(CCC=CC(=O)O[C@H]2CC3CC(=O)O[C@@H](C=CCC(C)C)C[C@@H]4CC[C@H](C)[C@@H](C[C@@H](OC)C[C@H](C2)O3)O4)co1
- composite z-score [1]: -0.117
- composite z-score [2]: -0.381
- composite z-score [3]: -0.114
- composite z-score [4]: -0.328
- composite z-score [5]: -0.896
- composite z-score [6]: -0.657
- composite z-score [7]: -0.905
- z-score [8]: 0.524 (inactive)
- composite z-score [9]: -0.15
- composite z-score [10]: -0.12
